Consider eight compounds from PubChem BioAssay (NCI).

What all share (test): NCI-60 one-dose screen, 48 h (100 = growth as untreated, 0 = no growth, -100 = all killed)
Common to all, as to conditions: 10 µM unless noted

The test system of test [1] is HCT-15 colon.
Test [2] has as its system HT29 colon.
Test [3] concerns SNB-19 CNS.
The subject of test [4] is U251 CNS.
Test [5] concerns PC-3 prostate.
Test [6] has as its system SK-MEL-5 melanoma.
Test [7] has as its system UACC-62 melanoma.
Test [8] has as its system LOX IMVI melanoma.
The subject of test [9] is SK-MEL-28 melanoma.
The subject of test [10] is EKVX NSCLC.
Test [11] concerns SN12C renal.
Test [12] has as its system UO-31 renal.
For test [13], the system named is TK-10 renal.
Test [14] has as its system ACHN renal.
Test [15] relates to CAKI-1 renal.
Test [16] deals with CCRF-CEM leukemia.
In test [17] the test system is MOLT-4 leukemia.
In test [18] the test system is SK-MEL-2 melanoma.
Test [19] concerns A498 renal.
Test [20] relates to SNB-75 CNS.

About 83,000 compounds went through this panel and 20% of them were active in at least one assay; those are over-represented in the sample as a whole.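 Plates (96-well) were seeded with cells, treated with compound at one concentration, and incubated for 48 hours before percent growth was determined.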 Unmarked numbers belong to inactive results. The source made the active and inactive calls. How the source made its calls: active means growth percent below 10; inactive means the rest.

As for `COc1ccc(-c2nc([C@@H](C)Sc3nc(N)cc(N)n3)c(C)s2)cc1OCCN1CCOCC1`, the growth in [1] was 103%; in test [2] it was 97.4%; in [3] it was 91.3%; in [4] it was 91.8%; in [5], 79.8%; in test [6], 82.2%. In addition, the growth was 84.3% in test [7]; 95.8% in test [8]; 113% in test [9]; 105% in test [10]; 99.8% in test [11]; 73.7% in [12]. For the same compound, the growth is 104% in test [13]; 92.3% in test [14]; 90.6% in [15]; 83.7% in [16]; 85.1% in [17].

As for `COc1cc2nc(-c3ccc(Cl)cc3)cc(OCCCN3CCOCC3)c2cc1OC`, the growth in test [1] is 19.2%; in test [2], 22.3%; in [3], 73.5%; in test [4] it was 47.3%; in [5], 54%; in [6] it was -52.6% (active). Moreover, the growth in test [7] is -20.9% (active); in test [8] it was -56% (active); in [9] it was 60.1%; in test [18] it was 73.1%; in test [10] it was 55.7%; in test [11], 38.4%. Moreover, the growth in test [12] is 59.6%; in test [13], 97.9%; in test [14] it was 40.6%; in test [15] it was -12% (active); in test [16], 61.4%; in [17], 56.4%.

For `CCOC(=O)CC1CSC(N/N=C/c2ccc(-n3cccn3)cc2)=N1` (stereo unspecified), the growth is 104% in test [1]; 99.3% in [2]; 98.9% in [3]; 96.9% in test [4]; 99.6% in test [5]; 98.1% in [6]. The growth is 92.5% in test [7]; 97.4% in test [8]; 111% in test [9]; 113% in test [18]; 108% in test [10]; 100% in test [11]. Besides, the growth was 90.9% in test [12]; 108% in [13]; 109% in [14]; 102% in test [15]; 97.8% in [19]; 94.1% in test [16]. Also, the growth in test [17] was 97.3%.

For `C=C(C)[C@@H]1CC[C@]2(C(=O)N[C@H](CO)Cc3ccccc3)CC[C@]3(C)[C@H](CC[C@@H]4[C@@]5(C)CCCNC(C)(C)[C@@H]5CC[C@]43C)[C@@H]12`, the growth in test [1] was -82.3% (active); in test [20] it was -95.1% (active); in [3] it was -88% (active); in [4], -89.7% (active); in test [5], -84.9% (active); in test [6] it was -95.5% (active). For the same compound, the growth in test [7] was -85.6% (active); in test [8], -86.2% (active); in test [9] it was -92.3% (active); in test [18], -92.5% (active); in [10] it was -84.1% (active); in [11], -83.3% (active). For the same compound, the growth in test [12] was -92.6% (active); in test [13], -94.7% (active); in test [14], -95.9% (active); in [15], -93.5% (active); in test [19], -97.9% (active); in [16], -46.7% (active). Moreover, the growth in test [17] was -62.6% (active).

For the compound `Cn1nc(CC#N)c2c(=N)n(N)cnc21`, the growth was 111% in [1]; 87.4% in test [20]; 111% in test [3]; 99.4% in test [4]; 96.2% in test [5]; 111% in [6]. Moreover, the growth in test [7] is 103%; in test [8] it was 103%; in test [9], 121%; in [18] it was 113%; in test [10], 94.4%; in [11] it was 98.6%. The growth in test [12] is 80.1%; in test [13], 104%; in test [15], 95.3%; in test [16] it was 126%; in test [17], 94.7%.

As to `CCOC(=O)Oc1c(OC)cc(C(=O)c2ccc(OC)c(O)c2OC)cc1OC`, the growth in [1] was 14.7%; in [20], 34.1%; in [3], 25.9%; in [4], 23.5%; in test [5] it was 22.8%; in [6] it was 32%. Further, the growth in test [7] was 34.3%; in test [8] it was 49.7%; in test [9], 53.1%; in test [10] it was 58.9%; in test [11] it was 46%; in [12], 46.9%. For the same compound, the growth in test [13] was 43%; in [14], 38.5%; in test [15], 32%; in [16] it was 15.2%; in [17] it was 28.1%.

Consider `O=C(O)c1ccc(NCc2cn(-c3ccc(C(F)(F)F)cc3)nc2-c2ccc(C(=O)O)cc2)cc1`, for which the growth in test [1] is 101%; in test [20] it was 91.8%; in test [3], 101%; in test [4], 99.7%; in test [5] it was 108%; in [6], 103%. For the same compound, the growth in test [8] was 99.4%; in test [9] it was 112%; in test [18] it was 112%; in [10], 98%; in test [11] it was 103%; in test [12] it was 84.2%. Moreover, the growth was 106% in test [13]; 109% in [14]; 95.8% in test [15]; 106% in test [16]; 109% in [17].

In the case of `O=C(Cn1c(C(=O)c2ccccc2)nc2ccccc21)c1ccc(F)cc1`, the growth in test [1] was 44.4%; in test [20], 48.4%; in test [3], 74.5%; in [4] it was 55.1%; in test [6], 60.7%; in [7], 37.1%. Also, the growth in test [8] is 61.3%; in [9] it was 54%; in test [18], 60.7%; in test [10] it was 83.2%; in test [11], 77.9%; in [12], 80.6%. Besides, the growth is 67.7% in test [13]; 42.6% in [15]; 86.5% in test [19]; 57.1% in [16]; 21.3% in test [17].
